# In PubChem BioAssay (NCATS):
# Results filed as inconclusive are left out. A call without a number means that no potency is given here. Active and inactive are the calls of the source. Unless noted, calls follow the shape of the dose curve; as a rule, active = well fitted curve in the direction sought with a large enough effect; inconclusive = small, poorly fitted or top-dose-only effect, or another doubt; inactive = no such curve, though single readings can be large; an effect the other way counts as inactive or inconclusive.
# Assays:
# [1] = target: Cytochrome P450 3A4 (Homo sapiens) (UniProt P08684); test: qHTS Assay for Inhibitors and Substrates of Cytochrome P450 3A4 (AID 884); conditions: recombinant CYP3A4, Luciferin-PPXE luminescence; series mostly up to 57.1 µM; also: nearly all actives have a fitted effect of over 50% in size; also: potency is read from the fitted curve at half-maximal effect
# Procedure, shortened: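 20 nM human CYP3A4 with 25 uM Luciferin-PPXE (at KM) in 200 mM KPO4, preincubated 10 min with compound; NADPH regeneration started a 60 min RT reaction. Luciferin detected by luminescence, normalized to 57 uM ketoconazole as full inhibition.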
# [2] = Confirmation and Secondary Assay for Modulators of Hemoglobin Beta Chain Splicing at IVS2 654 locus (AID 910); conditions: HeLa EGFP-654 splicing reporter, GFP fluorescence, 48 h; series mostly up to 46.1 µM;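 also: per-well total GFP intensity by laser scanning cytometry after 2-day treatment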
# Procedure, shortened: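 HeLa cells stably carrying EGFP interrupted by mutant beta-globin IVS2-654 intron (CMV-driven) were treated with compound for 2 days at 37C; corrected splicing was scored as total peak GFP intensity per well (488 nm excitation, 500-520 nm emission).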
# [3] = Confirmation and Secondary Assay for Modulators of Hemoglobin Beta Chain Splicing at IVS2 705 locus (AID 930); conditions: HeLa EGFP-705 splicing reporter, GFP fluorescence, 48 h; series mostly up to 46.1 µM;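 also: HeLa cells stably expressing the EGFP-705 splicing reporter; GFP fluorescence per well restored by corrected splicing of the IVS2-705 intron in EGFP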
# Procedure, shortened: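 First, HeLa EGFP-705 cells are seeded at 500/well in Optimem with 2% FCS and left overnight. Next, compound or DMSO is added for 2 days. Finally wells are laser-scanned and total peak GFP intensity scored.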
# [4] = qHTS Assay for Lipid Storage Modulators (AID 1519; calls by dose curve); conditions: Drosophila S3 cells, BODIPY lipid droplet/cell ratio, laser cytometry, cells loaded with oleic acid; for activity change, negative = inhibition: at 57.5 µM (top of the series)
# Procedure, shortened: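 Cells seeded at 5,000 per well were treated with compounds over a concentration series and loaded with oleic acid (400 uM, as added). Lipid droplet fluorescence (488 nm excitation, 500-530 nm channel) was read by laser-scanning cytometry and normalized to 20 uM Triacsin C.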
# [5] = target: Ubiquitin carboxyl-terminal hydrolase 1 (Homo sapiens) (UniProt O94782); test: Inhibitors of USP1/UAF1: Pilot qHTS (AID 504865); conditions: purified USP1/UAF1, Ub-rhodamine cleavage fluorescence; series mostly up to 114 µM;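 also: rhodamine fluorescence freed from ubiquitin-rhodamine substrate followed over time; top concentration of the series differs between compounds; nearly all actives have a fitted effect of over 35% in size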
# Procedure, shortened: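 USP1/UAF1 complex (1nM) preincubated with compound 15 min at room temperature, then Ub-Rho substrate (150nM final) added. Fluorescence read kinetically at 480/540 nm, 6 reads every 60 seconds. Buffer: 50mM HEPES pH 7.8, 0.5mM EDTA, 0.1 mg/ml BSA, 1mM TCEP, 0.01% Tween-20.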
# [6] = measured here: cell count channel max response
# [7] = measured here: lipid channel max response
# Sequence of Cytochrome P450 3A4 (Homo sapiens) (P08684 whole entry, looked up): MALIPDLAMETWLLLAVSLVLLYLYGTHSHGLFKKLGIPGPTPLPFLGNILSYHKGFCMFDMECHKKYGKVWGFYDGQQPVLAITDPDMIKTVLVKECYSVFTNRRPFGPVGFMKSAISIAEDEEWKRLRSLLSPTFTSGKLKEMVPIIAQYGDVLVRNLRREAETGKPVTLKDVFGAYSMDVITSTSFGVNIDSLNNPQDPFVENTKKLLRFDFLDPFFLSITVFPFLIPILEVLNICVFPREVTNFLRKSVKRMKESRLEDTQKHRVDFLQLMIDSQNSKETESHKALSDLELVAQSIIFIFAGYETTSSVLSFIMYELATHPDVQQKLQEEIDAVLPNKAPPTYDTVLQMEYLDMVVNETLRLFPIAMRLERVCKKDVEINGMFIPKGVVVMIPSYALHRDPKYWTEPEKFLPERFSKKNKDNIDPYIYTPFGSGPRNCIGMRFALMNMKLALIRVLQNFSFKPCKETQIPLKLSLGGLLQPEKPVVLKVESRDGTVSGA
# Sequence of Ubiquitin carboxyl-terminal hydrolase 1 (Homo sapiens) (O94782 whole entry, looked up): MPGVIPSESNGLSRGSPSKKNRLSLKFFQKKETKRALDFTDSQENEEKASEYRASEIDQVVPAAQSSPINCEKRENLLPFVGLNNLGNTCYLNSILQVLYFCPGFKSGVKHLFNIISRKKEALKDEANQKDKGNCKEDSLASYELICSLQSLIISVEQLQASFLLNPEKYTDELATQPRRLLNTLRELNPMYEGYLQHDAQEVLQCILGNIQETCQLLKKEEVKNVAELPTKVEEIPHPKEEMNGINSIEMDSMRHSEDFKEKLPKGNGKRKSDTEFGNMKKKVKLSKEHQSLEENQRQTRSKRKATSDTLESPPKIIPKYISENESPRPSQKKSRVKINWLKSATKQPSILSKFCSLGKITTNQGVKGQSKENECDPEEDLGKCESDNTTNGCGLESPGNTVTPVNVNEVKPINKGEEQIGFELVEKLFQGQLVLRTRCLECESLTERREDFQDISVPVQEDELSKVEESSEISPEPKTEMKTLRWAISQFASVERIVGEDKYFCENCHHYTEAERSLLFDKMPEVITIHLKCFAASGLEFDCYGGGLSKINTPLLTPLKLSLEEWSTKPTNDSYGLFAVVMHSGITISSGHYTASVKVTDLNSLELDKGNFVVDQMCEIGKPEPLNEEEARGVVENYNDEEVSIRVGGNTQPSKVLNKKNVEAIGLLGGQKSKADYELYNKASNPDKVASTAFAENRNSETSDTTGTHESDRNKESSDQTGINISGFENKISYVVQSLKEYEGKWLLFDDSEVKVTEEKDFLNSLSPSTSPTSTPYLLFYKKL
Structure (SMILES),Potency [1],Potency [2],Potency [3],"activity change, negative = inhibition [4]","max response [4, 6]","max response [4, 7]",Potency [5]
CC(=O)OC/C=C(\C)CC/C=C(\C)CC/C=C(\C)CC/C=C(\C)CC/C=C(\C)CC/C=C(\C)CC/C=C(\C)CC/C=C(\C)CCC=C(C)C,inactive,inactive,inactive,1.76% (inactive),7.11%,8.78%,inactive
C=C(C)C1CC[C@]2(CO)CC[C@@]3(C)[C@H](CCC4[C@@]5(C)CCC(O)C(C)(C)C5CC[C@@]43C)C12 (some centres not stated),inactive,inactive,inactive,-2.93% (inactive),-9.58%,-12.7%,inactive
CC(=O)O[C@]1(C)CC[C@]23CC1C(C)(C)C2CC[C@@H]3C (some centres not stated),inactive,inactive,inactive,3.63% (inactive),7.64%,13.6%,inactive
CC(=O)OCC1OC(n2c(Br)nc3c(=O)[nH]c(N)nc32)C(OC(C)=O)C1OC(C)=O (configuration not stated),inactive,inactive,inactive,1.02% (inactive),9.1%,10.5%,inactive
CC(C)C1COc2cc3oc(=O)ccc3cc2O1 (configuration not stated),inactive,inactive,inactive,9.84% (inactive),6%,13.7%,inactive
CCC(CCC(C)C1CCC2C3CCC4CC(O)CC[C@@]4(C)C3CC[C@@]12C)C(C)C (some centres not stated),inactive,inactive,inactive,7.69% (inactive),1.31%,10.4%,inactive
O=C(Oc1cc(OC(=O)c2ccccc2)c2c(c1)OC(c1ccc(OC(=O)c3ccccc3)c(OC(=O)c3ccccc3)c1)[C@@H](OC(=O)c1ccccc1)C2)c1ccccc1 (some centres not stated),inactive,inactive,inactive,-8.04% (inactive),23.3%,15.7%,inactive
COc1ccc(-c2coc3cc(O)ccc3c2=O)c(OC)c1O,inactive,inactive,inactive,-3.58% (inactive),12.3%,2.49%,inactive
COc1ccc(-c2coc3c(OC)c(OC)cc(OC)c3c2=O)cc1,inactive,inactive,inactive,12.7% (inactive),16.4%,29.7%,inactive
COc1cc2c3cc1Oc1cc(ccc1O)CC1c4c(cc(OC)c(O)c4Oc4ccc(cc4)CC3N(C)CC2)CC[N+]1(C)C (configuration not stated),inactive,inactive,inactive,4.12% (inactive),-2.85%,6.31%,inactive
CC(=O)N1CCCC1C(=O)O (configuration not stated),inactive,inactive,inactive,7.19% (inactive),1.45%,9.22%,inactive
CC1(C)CC2C1CC[C@]1(C)CCC3C(C(=O)O)CC(=O)O[C@]32C1 (some centres not stated),inactive,inactive,inactive,3.56% (inactive),4.93%,10.6%,inactive
CC(=O)Oc1ccc2c(c1)CCC1C2CC[C@@]2(C)C1CC(OC(C)=O)C2OC(C)=O (some centres not stated),inactive,inactive,inactive,5.31% (inactive),10.1%,17.4%,inactive
CC(C)(O)C1CC[C@@]2(C)C3CCC4[C@@]5(C)CCCC(C)(C)C5C(O)C[C@]4(C)[C@]3(C)CC[C@@H]12 (some centres not stated),inactive,inactive,inactive,5.94% (inactive),19.9%,27.3%,inactive
O=c1[nH]c(Cl)nc2c1ncn2C1OC(CO)C(O)C1O (configuration not stated),inactive,inactive,inactive,5.69% (inactive),2.53%,10.3%,inactive
CCCC1CC(C(=O)N[C@H](C(C)O)C2OC(SC)[C@@H](O)C(O)C2O)N(C)C1 (some centres not stated),inactive,inactive,inactive,12.2% (inactive),19.1%,38.8%,inactive

Structure (SMILES),Potency [1],Potency [2],Potency [3],"activity change, negative = inhibition [4]","max response [4, 6]","max response [4, 7]",Potency [5]
C[C@@H]1OC(OC2CC[C@@]3(C)C(CC[C@@]4(C)C3CC=C3C5CC(C)(C)CC[C@]5(C(=O)OC5OCC(O)[C@@H](O)[C@@H]5OC5O[C@@H](C)[C@H](O[C@H]6OC(CO)C(O)C(O)C6O)C(O)C5O)C(O)C[C@@]34C)C2(C)C)C(O)C(O)[C@H]1OC1OCC(O)C(O)[C@H]1O (some centres not stated),inactive,inactive,inactive,1.15% (inactive),-28.2%,-26.8%,inactive
CS(=O)(=O)c1ccc(C(O)C(CO)NC(=O)C(Cl)Cl)cc1 (configuration not stated),inactive,inactive,inactive,6.29% (inactive),3.52%,13.6%,inactive
C=C(C)C1(O)OC(=O)C=C1OC (configuration not stated),inactive,inactive,inactive,-0.62% (inactive),-1.24%,-2.01%,inactive
CCCCCC(=O)Cc1cc(O)cc(O)c1C(=O)Oc1cc(CC(=O)CCCCC)c(C(=O)O)c(OC)c1,15.8 µM (active),inactive,inactive,4.27% (inactive),7.66%,16.1%,inactive
COC(=O)Oc1ccccc1C(=O)O,inactive,inactive,inactive,5.3% (inactive),15.1%,21.1%,inactive
NCCC(O)C(=O)NC1C[C@@H](N)[C@H](O[C@@H]2OC(CN)C(O)C(O)C2O)C(O)[C@H]1O[C@H]1OC(CO)C(O)C(N)C1O (some centres not stated),inactive,inactive,inactive,7.58% (inactive),23.7%,35.1%,inactive
CC(=O)OC1CC(OC(C)=O)[C@]2(C)C(CC(OC(C)=O)[C@]3(C)C2CC[C@@]2(C)C(c4ccoc4)OC(=O)C4O[C@]432)C1(C)C (some centres not stated),1.26 µM (active),inactive,inactive,0.867% (inactive),-4.64%,-0.493%,inactive
CC(=O)Oc1ccc2c(c1)CCC1C2CC[C@]2(C)C(=O)CCC12 (some centres not stated),inactive,inactive,inactive,-6.33% (inactive),-13.1%,-17.8%,inactive
CC1CC[C@@]2(OC1)OC1CC3C4CC=C5CC(O)CC[C@@]5(C)C4CC[C@]3(C)C1C2C (some centres not stated),inactive,inactive,inactive,5.92% (inactive),10.1%,19%,inactive
Nc1nc2c([nH]c(=O)n2C2OC(CO)C(O)C2O)c(=O)[nH]1 (configuration not stated),inactive,inactive,inactive,1.54% (inactive),9.74%,13.6%,inactive
CC(=O)OC1CC[C@]2(C)C(=CCC3C4CCC(C(C)CCCC(C)C)[C@]4(C)CCC32)C1 (some centres not stated),inactive,inactive,inactive,5.26% (inactive),9.32%,13.2%,inactive
Nc1nc2[nH]c(=O)[nH]c2c(=O)[nH]1,inactive,inactive,inactive,-0.21% (inactive),10.7%,11.7%,inactive
CC(C)=CC1C(C(=O)O)C1(C)C (configuration not stated),inactive,inactive,inactive,7.47% (inactive),18%,29.9%,inactive
CC(=O)O[C@@]1(C(C)=O)CCC2C3C=C(Cl)C4=CC(=O)C5CC5[C@@]4(C)C3CC[C@]21C (some centres not stated),inactive,inactive,inactive,2.54% (inactive),-3.69%,0.864%,inactive
COc1ccc(CCC(=O)c2c(O)cc(OC3OC(CO)C(O)C(O)C3O[C@@H]3OC(C)C(O)C(O)C3O)cc2O)cc1O (some centres not stated),inactive,inactive,inactive,7.07% (inactive),3.74%,14.6%,inactive
